Consider 40 compounds from PubChem BioAssay (NCI).

Compounds without any hit were thinned out: in the full panel of roughly 83,000, 20% have a hit.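 Percent growth is the endpoint: 0 to 100 indicates growth inhibition (40 means 60% inhibition), 0 means no net growth, and negative values indicate cell death.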 Active and inactive are the calls of the source. The calls were made as follows: active = growth percent below 10; inactive = the rest.

In the assay the test system is HL-60(TB) leukemia. Description: NCI-60 one-dose screen, 48 h (100 = growth as untreated, 0 = no growth, -100 = all killed). The settings on record: 10 µM unless noted.
On to `CC(=O)Nc1cccc(Nc2nccc(N[C@@H](C)c3ccccc3)n2)c1`, for which the growth is 5.18% (active).
Next, `COc1ccc(C2c3sc4ccc(C)cc4c3Oc3nc[nH]c(=O)c32)cc1` (stereo not given): 85.2% (inactive).
Next, `N#Cc1ccc(C(=O)Nn2c(N)cc3ccccc3c2=O)cc1`: 98.5% (inactive); `Cc1ccc(-c2nc(C#N)c(S(=O)(=O)N3CCN(S(C)(=O)=O)CC3)o2)cc1`: 2.43% (active); `Cc1ccc(/C(N)=N/c2sc(-c3ccccc3)nc2-c2ccccc2)cc1`: 87% (inactive).
Turning to `COCOc1ccc2c(=O)c(C)c(C(=O)N[C@@H](Cc3ccccc3)C(O)C(=O)NCCc3ccc(OC)cc3)oc2c1` (stereo not given in full), the growth was 102% (inactive).
Next, `Brc1ccc(/C=N/Nc2ncnc3sc4c(c23)CCN(Cc2ccccc2)C4)cc1`: 19.9% (inactive); `Cn1cc(-c2cc3nc(-c4cn(C)c5ncc(Br)cc45)cc(N)n3n2)c2ccccc21`: -60.3% (active).
Regarding `CSc1ccccc1NC(=O)c1ccc2nn(/C(C#N)=C/c3ccccn3)nc2c1`, the growth was -12.8% (active).
For the compound `FC(F)(F)c1cc2c(Cl)ncnc2n1CCN1CCOCC1`, the growth was 7.02% (active).
Next, `Cc1nn(-c2ccccc2)c2ncn(CC(=O)N/N=C/c3c[nH]c4ccccc34)c(=O)c12`: 83.8% (inactive); `O=C1c2c(c3c4cc(F)ccc4oc3c3[nH]c4ccc(Br)cc4c23)C(=O)N1O`: 16.9% (inactive).
As for `O=C(CNc1nc(-c2ccccc2)cs1)Nc1ccc([N+](=O)[O-])cc1`, the figure is 5.69% (active).
As to `Cc1c(C(=O)NNC(=O)c2ccc(Cl)cc2)nnn1-c1ccc(Br)cc1`, the growth was 102% (inactive).
Next, `O=C(Cc1ccc2c(c1)CN(C1CCC(=O)NC1=O)C2=O)NCc1cccc2ccccc12` (stereo not given): -24.9% (active).
On to `COc1ccc2c(c1)C(=N/N=C(\C)c1ccc(OC)c(S(N)(=O)=O)c1)C(=O)N2`, for which the growth was 91.7% (inactive).
`Cc1ccc(NC(=O)N/N=C/c2c[nH]c3ccccc23)c(C)c1`: the growth was 1.73% (active).
On to `O=C(CSc1nnc(-c2ccc(-c3nc4ccccc4[nH]3)cc2)o1)Nc1ccccc1`, for which the growth is 53.5% (inactive).
Next, `Cc1noc2c(Cc3ccccc3)nn(CC(=O)N/N=C/c3ccc(F)cc3)c(=O)c12`: 93.2% (inactive); `Cc1ccc(S(=O)(=O)c2nc(S(=O)(=O)c3ccc(C)cc3)c(N3CCC(O)CC3)s2)cc1`: 35.5% (inactive); `COc1ccc(-c2cc(-c3cc(C(=O)c4ccc(Br)cc4)n4ccc(C)cc34)nc(N)c2C#N)cc1`: 96.6% (inactive).
As for `CC(=O)Nc1ccc(-n2cnc3ccc(-c4ccc(O)cc4)cc32)cc1`, the figure is 38.2% (inactive); as for `O=C1Nc2cc(-c3ccc(NS(=O)(=O)c4ccc(C(F)(F)F)cc4)cc3)ccc2/C1=C/c1ccc[nH]1`, 1.77% (active).
As for `Cc1cccc(NC(=O)CN2CCN(c3ncnc4c3cnn4-c3ccccc3)CC2)c1`, the figure is 88.3% (inactive); as for `O=C(NNC(=O)c1ccc(OCc2nc3ccc(Cl)cc3[nH]2)cc1)Nc1ccc(Cl)c(Cl)c1`, 103% (inactive); as for `CN(C)c1ccnc(CNCCSC2(c3ccc(C(F)(F)F)cc3)c3ccccc3CCc3ccccc32)c1`, -41.9% (active).
`COc1cc2oc(-c3cccc(C(=O)Nc4ccc(Cl)cc4)c3)cc(=O)c2c(OCC(=O)N[C@@H](Cc2ccccc2)C(=O)O)c1OC`: the growth is 115% (inactive).
As for `CCNCCCn1c2c(c3cc(OC)c(OC)cc3c1=O)C(=O)c1cc3c(nc1-2)OCO3`, the figure is 55.1% (inactive).
Next, `O=C(CNc1nc(-c2ccccc2)cs1)Nc1ccccc1`: -30.5% (active); `COc1ccc(-c2c(Nn3cnnn3)no[n+]2[O-])cc1`: 38.8% (inactive).
Next, `O=C(CSc1nnc(-c2ccc(-c3nc4ccc(Cl)cc4[nH]3)cc2)o1)Nc1ccc(Cl)cc1`: 4.27% (active).
On to `O=C(O)CCCCCCCCCCN1C(=O)/C(=C/c2cnc(-c3ccc(Cl)cc3)s2)SC1=S`, for which the growth was 33.7% (inactive).
Consider `C=CC[n+]1cccc2c3ccccc3ccc21`, for which the growth is 57.2% (inactive).
As for `C=C1CCC2C3(C)COC(c4cccs4)OC3CCC2(C)C1CC(Sc1ccccc1)C1=CCOC1=O` (stereo not given), the figure is 19.4% (inactive); as for `CCCSc1nc(Nc2ccc(S(N)(=O)=O)cc2)c(C#N)c(-c2ccc(Cl)cc2)n1`, 46.3% (inactive).
Next, `CCOC(=O)N/C(=C1/OCCN1C)[P+](c1ccccc1)(c1ccccc1)c1ccccc1`: 29.9% (inactive); `O=C(/C=C/Nc1ccc(Cl)cc1)c1ccc2c(c1)Nc1ccccc1S2`: 92.7% (inactive).
Turning to `COc1cc2c3c(n(CCCN4CCOCC4)c(=O)c2cc1OC)-c1nc2c(cc1C3=O)OCO2`, the growth is 65.2% (inactive).
As for `O=C(NO)c1ccc(CNc2nc(-c3ccccc3)c3ccccc3n2)cc1`, the figure is -4.14% (active); as for `COc1c(B(O)O)cc(F)cc1-c1nc2ccc3[nH]ncc3c2c2c1COCC2`, 22.5% (inactive).
